Compound activity: PubChem BioAssay, National Center for Advancing Translational Sciences (NCATS)
IDH1 R132H inh – human IDH1 R132H inhibition; IDH1-R132H enzyme, NADPH consumption, diaphorase/resazurin fluorescence; Potency, µM (doses to about 76.6 µM), inactives show at the highest dose activity change, negative = inhibition, hits mostly inhibitors; 390,000 tested, 0.093% active; AID 602179; further: on the % scale 0 is the no-effect control and ±100 the full control effect; nearly all actives have a fitted effect of over 65% in size
Target sequence (O75874 whole entry R132H, stated change not applied): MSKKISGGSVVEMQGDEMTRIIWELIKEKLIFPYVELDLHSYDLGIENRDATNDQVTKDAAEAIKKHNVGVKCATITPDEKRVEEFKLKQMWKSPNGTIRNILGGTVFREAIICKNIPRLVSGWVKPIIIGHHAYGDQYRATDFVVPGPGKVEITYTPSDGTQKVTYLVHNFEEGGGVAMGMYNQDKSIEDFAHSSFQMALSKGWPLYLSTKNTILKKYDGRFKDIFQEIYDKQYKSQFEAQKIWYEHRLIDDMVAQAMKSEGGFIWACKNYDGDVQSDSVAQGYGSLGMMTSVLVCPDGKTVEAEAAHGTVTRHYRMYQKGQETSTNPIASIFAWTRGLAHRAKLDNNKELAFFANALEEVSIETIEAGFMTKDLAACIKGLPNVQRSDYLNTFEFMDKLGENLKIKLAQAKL
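IDH1-R132H (0.5 ug/mL dispensed) in pH 7.5 Tris buffer was preincubated 30 min with compound, then given a substrate mix of 0.016 mM NADPH and 2 mM alpha-KG for 80 min at room temperature; remaining NADPH was read by diaphorase/resazurin fluorescence.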
A549 viability – kills or reduces viability of A549 cells in Nrf2 counter-screen; A549 ARE-Fluc cells, CellTiter-Fluor viability, 18-24 h; Potency, µM (series often up to 46 µM), for the others: at the top dose activity change, negative = cytotoxicity, actives largely listed as inhibitors; 390,000 tested, 0.16% active; AID 504648; further: on the % scale 0 is the no-effect control and ±100 the full control effect
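Cytotoxicity counterscreen: CellTiter-Fluor fluorescence was measured in A549 ARE_Fluc cells after 18-24 h of compound exposure in a concentration series. The subsequent BugLite luminescent read reports ARE-luciferase activity.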
Mito fusion yeast – inhibitors of mitochondrial division or activators of mitochondrial fusion; S. cerevisiae fusion-defective mutant growth rescue, CellTiterGlo 48 h; Potency, µM (series often up to 46.1 µM), inactives show at the top dose growth rescue (activation), hits mostly activators; 320,000 tested, 0.23% active; AID 485298; further: % of control where 0% means no effect; nearly all actives have a fitted effect of over 45% in size
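Compounds are tested for their ability to restore growth of mitochondrial fusion-defective yeast strains at non-permissive 37C in YPEG medium over 48 hours. Viability is quantified by luciferase luminescence.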
Nrf2 block – inhibitors of Nrf2 signaling. A549 ARE-Fluc reporter, luciferase luminescence, 18-24 h. Potency, µM (doses to about 46 µM), inactives show top-dose activity change, negative = inhibition, actives largely listed as inhibitors. 360,000 tested, 2.1% active. AID 504444; further: on the % scale 0 is the no-effect control and ±100 the full control effect; nearly all actives have a fitted effect of over 60% in size
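Two sequential reads on A549 ARE_Fluc cells exposed to compound for 18-24 h: a CellTiter-Fluor fluorescence read for viability, then a luciferase luminescence read for Nrf2/ARE activity.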
rTrxR1 inhibitor – blocks rat thioredoxin reductase 1 | O89049 | 390,000 tested, 1% active | Potency, µM (doses to about 114 µM), without a hit: at the top dose activity change, negative = inhibition, usual class: inhibitors | AID 588453 | recombinant rTrxR1, NADPH fluorescence consumption, selenite substrate; further: on the % scale 0 is the no-effect control and ±100 the full control effect; nearly all actives have a fitted effect of over 65% in size
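Rat TrxR1 (90 nM in the dispensed reagent) was pre-reduced with 400 uM NADPH for 5 min at room temperature, then incubated with compound for 15 min. After 400 uM selenite was added, NADPH fluorescence (Ex 340/Em 450 nm) was followed for 8 min.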
TrxR1 substrate – rat thioredoxin reductase 1 substrate activity; purified TrxR1 substrate turnover, NADPH consumption readout; Potency, µM (highest dose often 114 µM), inactives show at the highest dose activity change, negative = substrate turnover; 390,000 tested, 0.01% active; AID 588456; further: on the % scale 0 is the no-effect control and ±100 the full control effect; nearly all actives have a fitted effect of over 50% in size
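Rat TrxR1, dispensed at 90 nM, was prereduced with 400 uM NADPH (final) for 5 min at ~22 deg C, then incubated with compound 15 min before 400 uM selenite. A first-read NADPH fluorescence drop versus no-compound background flagged substrates.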
An asterisk follows results filed as active; [ ] = dose if it differs, or a comment. Compounds with a hit are over-represented: about 3.1% of the library has one in this group of screens. The call rests on the fitted dose curve; in most records, active means well fitted curve in the direction sought with a large enough effect; inconclusive means small, poorly fitted or top-dose-only effect, or another doubt; inactive means no such curve, though single readings can be large; an effect the other way counts as inactive or inconclusive. Potency means the concentration at half of the fitted maximal effect.

`Cn1c(=O)c(C(=O)CCl)c(N)n(CC2CC2)c1=O` gave IDH1 R132H inh 6%, A549 viability -3%, Mito fusion yeast -16%, Nrf2 block 6%, rTrxR1 inhibitor 14µM* and TrxR1 substrate -6%[57.1 µM].
`Cc1cc(Cn2nnc3ccccc32)c(O)c(C(C)(C)C)c1` gave IDH1 R132H inh 8%, A549 viability -1%, Mito fusion yeast inconclusive, Nrf2 block 2%, rTrxR1 inhibitor 15%[57.1 µM] and TrxR1 substrate 6%[57.1 µM].
Screening O=[N+]([O-])c1ccccc1N=Nc1ccc(O)cc1O returned IDH1 R132H inh 5%, A549 viability -14%, Nrf2 block inconclusive, rTrxR1 inhibitor 4%[57.1 µM] and TrxR1 substrate -12%[57.1 µM].
`CCOc1ccccc1N1C(=O)CC(Nc2ccc(N3CCOCC3)cc2)C1=O` (centres undefined) gave IDH1 R132H inh 14%, A549 viability 0%, Mito fusion yeast 2%, Nrf2 block -2%, rTrxR1 inhibitor 7.1µM* and TrxR1 substrate 6%[57.1 µM].
`Cc1ccc(N=C2NC(=O)/C(=C/c3cn(C)c4ccccc34)S2)cc1C` gave IDH1 R132H inh 1%, A549 viability -19%, Mito fusion yeast inconclusive, Nrf2 block 23µM*, rTrxR1 inhibitor -16% and TrxR1 substrate -16%.
`Cc1nnc(NC(=O)c2ccc(S(=O)(=O)N3CCCCCC3)cc2)o1` gave IDH1 R132H inh -2%, A549 viability -2%, Mito fusion yeast -5%, Nrf2 block -23%, rTrxR1 inhibitor 5% and TrxR1 substrate -3%.
CN(C)c1c(Cl)cc(/C=C/c2ccnc3ccccc23)cc1Br was read as rTrxR1 inhibitor -7% and TrxR1 substrate 3%.
Screening Cc1ccc2c(c1)nnn2C1CCN(CC(=O)N(c2ccccc2)c2ccccc2)CC1 returned IDH1 R132H inh -4%, A549 viability inconclusive, Mito fusion yeast -9%, Nrf2 block 15µM*, rTrxR1 inhibitor 6% and TrxR1 substrate -10%.
Screening O=C(NC(=S)Nc1cc(C(F)(F)F)ccc1N1CCOCC1)c1ccco1 returned IDH1 R132H inh 25%, A549 viability 7%, Mito fusion yeast -5%, Nrf2 block -21%, rTrxR1 inhibitor 3% and TrxR1 substrate 3%.
Screening NS(=O)(=O)c1ccc(NC(=S)NC2CCCC2)cc1 returned IDH1 R132H inh -1%, A549 viability -3%, Mito fusion yeast -2%, Nrf2 block 12%, rTrxR1 inhibitor 7% and TrxR1 substrate 4%.
Screening CCSc1nnc(NC(=O)C2Cc3ccccc3CN2C(=O)c2ccco2)s1 (centres undefined) returned IDH1 R132H inh -2%, A549 viability 3%, Mito fusion yeast 3%, Nrf2 block 2%, rTrxR1 inhibitor 32µM* and TrxR1 substrate -2%.
For Cc1ccc(C)c2c(C)ccnc12 the results were rTrxR1 inhibitor 64% and TrxR1 substrate 61%.
Cc1cc(C)c2c(CC(=O)Nc3nnc(CC(C)C)s3)coc2c1 was read as IDH1 R132H inh -10%, A549 viability 4%, Nrf2 block 10%, rTrxR1 inhibitor 10% and TrxR1 substrate -4%.
`O=[N+]([O-])c1nn(-c2ccccc2)n(O)c1=NC1CCN(Cc2ccccc2)CC1` gave IDH1 R132H inh 1%, A549 viability 18µM*, Mito fusion yeast -1%, Nrf2 block 12%, rTrxR1 inhibitor -50% and TrxR1 substrate 29%.
For Cc1cnc(C=NNC(N)=S)c2cccc(N)c12 the results were IDH1 R132H inh 18%, A549 viability inconclusive, Nrf2 block 7.3µM*, rTrxR1 inhibitor -12%[11.4 µM] and TrxR1 substrate -14%[57.1 µM].
